This passage reports inhibition results from PubChem BioAssay AID2014 (Sanford-Burnham Center for Chemical Genomics, 2009).

The campaign covered roughly 290,000 compounds. About 3,000 (1%) were called active. No rule for the calls is given here. For the sample, actives were picked, then their nearest neighbours and some compounds at random.

This assay deals with Polyadenylate-binding protein 1 (Homo sapiens) (UniProt P11940). The assay can be described thus: blockers of PABP interaction with poly(A) – biochemical, fluorescence polarization, uHTS, primary screen (AID 2014).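 Also: calls also rest on retests at 20 µM and on dose response follow-up.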 Conditions: PABP-poly(A) RNA binding, stronger effect = higher value. On the technique in general: Polarisation of emitted light reports the rotation of a fluorescent probe.
Polyadenylate-binding protein 1 (Homo sapiens), sequence (P11940 whole entry, looked up): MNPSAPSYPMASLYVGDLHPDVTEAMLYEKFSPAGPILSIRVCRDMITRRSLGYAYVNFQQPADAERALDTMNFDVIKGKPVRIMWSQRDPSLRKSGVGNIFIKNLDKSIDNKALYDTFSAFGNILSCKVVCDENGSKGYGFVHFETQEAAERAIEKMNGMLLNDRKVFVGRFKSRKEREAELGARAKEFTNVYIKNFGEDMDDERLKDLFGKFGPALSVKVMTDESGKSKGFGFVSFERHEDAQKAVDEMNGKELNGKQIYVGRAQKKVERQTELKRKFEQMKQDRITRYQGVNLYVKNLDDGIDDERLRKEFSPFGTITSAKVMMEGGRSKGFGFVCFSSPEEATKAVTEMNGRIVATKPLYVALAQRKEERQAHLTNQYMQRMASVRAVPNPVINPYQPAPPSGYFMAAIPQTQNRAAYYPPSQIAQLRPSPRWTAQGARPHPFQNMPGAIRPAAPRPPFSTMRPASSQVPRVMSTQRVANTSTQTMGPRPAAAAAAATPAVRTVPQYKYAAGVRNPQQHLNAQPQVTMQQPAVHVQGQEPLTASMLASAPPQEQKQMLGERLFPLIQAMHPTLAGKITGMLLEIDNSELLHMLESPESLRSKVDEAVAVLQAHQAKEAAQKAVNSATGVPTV

What is called inhibition is the drop in the measured response relative to a control, in per cent. Consider `O=C(Nc1ccc(Br)cc1F)C1CC(=O)N(C2CCCCC2)C1` (stereo unspecified), for which the inhibition (at 35 µM) was -1% (inactive).

For the compound `c1ccc(C2=Nc3cccc4cccc(c34)N2)cc1`, the inhibition (at 35 µM) is 11.1% (inactive).

In the case of `COc1ccccc1-c1noc(CSc2nc(C)cc(=O)[nH]2)n1`, for the setting “at 35 µM”, the inhibition is 56.6% (active).

In the case of `CCc1ccc(N2CC(C(=O)N3CCCCCC3)CC2=O)cc1` (stereo unspecified), for the setting “at 35 µM”, the inhibition is -12.2% (inactive).

Regarding `CCN(CC)c1ccc(/C=N/NC(=O)c2cnccn2)c(O)c1`, the inhibition (at 35 µM) is -7.1% (inactive).

As for `CN1/C(=C\C(=O)c2oc3ccccc3c2N)C(C)(C)c2ccccc21`, the inhibition (at 35 µM) was 15.4% (inactive).

With `CC1CN(C(=S)Nc2ccc(S(N)(=O)=O)cc2)CC(C)O1` (stereo unspecified), the inhibition (at 35 µM) was -12.5% (inactive).

Regarding `COc1ccc(Nc2cc(Cl)ccc2C(=O)O)cn1`, the inhibition reads like this: (at 35 µM) 72.3% (active); (confirmation repeats, at 20 µM) 106%.

In the case of `CC1CCCN(CCCNC(=O)CN2C(=O)COc3ccc(S(=O)(=O)N4CCOCC4)cc32)C1` (stereo unspecified), the inhibition (at 35 µM) was 2.3% (inactive).

In the case of `O=C(NCCCN1CCOCC1)c1cc(-c2ccccc2F)no1`, the inhibition (at 35 µM) is -8% (inactive).

Take `O=C(c1ccco1)N1CCN(Cc2cccc(C(F)(F)F)c2)CC1`: the inhibition (at 35 µM) was 6.5% (inactive).

Consider `Cc1cccc(N2CCN(C(C)C(=O)N3CCc4ccccc43)CC2)c1C` (stereo unspecified), for which the inhibition (at 35 µM) was -1.2% (inactive).

`O=C(CCCN1C(=O)/C(=C\c2ccco2)SC1=S)Nc1cccc2ccccc12`: the inhibition by setting is: (at 35 µM) 4.3% (inactive); (confirmation repeats, at 20 µM) -3.6%.

Regarding `COc1ccc(-n2c(=O)[nH]c3cc(C(=O)NCCc4ccc(OC)c(OC)c4)ccc3c2=O)c(OC)c1`, the inhibition (at 35 µM) is 11% (inactive).

`COc1cc(NC(=O)c2ccc(-c3csc(C)n3)cc2)c(OC)cc1Cl`: the inhibition (at 35 µM) was 7.9% (inactive).

With `COc1ccccc1NC(=O)C1CCN(C(=O)c2ccc(C(C)(C)C)cc2)CC1`, the inhibition (at 35 µM) was 10.3% (inactive).

For `CN(C(=O)c1ccno1)c1nnc(-c2cccnc2)s1`, the inhibition (at 35 µM) was 12% (inactive).

For `O=S(=O)(c1ccc(Br)cc1)N1CCC(c2nc3ccccc3[nH]2)CC1`, the inhibition (at 35 µM) is 3.9% (inactive).

On to `O=S1(=O)CCN(Cc2ccccc2Cl)CC1`, for which the inhibition reads like this: (at 35 µM) 33.1% (active); (confirmation repeats, at 20 µM) 64.5%.

On to `COc1ccc(C(CNC(=O)c2cc3c(s2)CCCC3)N2CCOCC2)cc1` (stereo unspecified), for which, for the setting “at 35 µM”, the inhibition was 11.9% (inactive).

For the compound `Cc1ccc(-c2csc(N(Cc3ccco3)C(=O)c3cccs3)n2)cc1`, under “at 35 µM”, the inhibition was -9.4% (inactive).

In the case of `O=C1OCC2=C1C(c1ccccc1)CC(=O)N2c1cccc(F)c1` (stereo unspecified), the inhibition runs as follows: (at 35 µM) 68% (active); (confirmation repeats, at 20 µM) 65.5%.

With `COCCCNc1nc2c(-c3cccc(C)c3)nnn2c2ccc(Cl)cc12`, under “at 35 µM”, the inhibition was 3.2% (inactive).

On to `C/C(=C\c1ccco1)C1Nc2cccc3cccc(c23)N1`, for which, under “at 35 µM”, the inhibition is 116% (active).

With `CO/N=C(\N)c1ccc([N+](=O)[O-])cc1`, for the setting “at 35 µM”, the inhibition is -0.6% (inactive).

Consider `CCn1c(=O)c2ccccc2n(CC(=O)N2CCCc3ccccc32)c1=O`, for which, for the setting “at 35 µM”, the inhibition is -1.4% (inactive).

Regarding `O=C(NCc1ccccn1)c1cc(Br)ccc1Cl`, the inhibition (at 35 µM) is 0.7% (inactive).

As to `CC1CCN(S(=O)(=O)c2ccc3c(c2)n(C)c(=O)n3C)CC1`, the inhibition (at 35 µM) was -1.1% (inactive).

In the case of `Cc1ccc(C(=O)Oc2coc(CSc3nnc(NC(=O)c4cccs4)s3)cc2=O)cc1C`, the inhibition (at 35 µM) was -2.3% (active) and the inhibition (confirmation repeats, at 20 µM) was found to be 88.5%.

On to `C/C(=N\NC(=O)CC(C)C)c1c(C(F)(F)F)[nH]n(-c2nc3ccccc3s2)c1=O`, for which, for the setting “at 35 µM”, the inhibition was -1.1% (inactive).

In the case of `O=C(c1ccc(S(=O)(=O)N2CCOCC2)cc1)N1CCN(c2ccccc2)CC1`, for the setting “at 35 µM”, the inhibition was 3.8% (inactive).

On to `COc1ccccc1NC(=O)Nc1nnc(Cc2ccc(F)cc2)s1`, for which, where the note is “at 35 µM”, the inhibition is -15% (inactive).

With `Cc1cc(=O)oc(C)c1C(=O)NCCN(C)Cc1ccccc1`, where the note is “at 35 µM”, the inhibition was -13.8% (inactive).

For the compound `Cc1ccc(N2NC(=O)/C(=C/C=C/c3ccco3)C2=O)cc1C`, the inhibition (at 35 µM) is 12.2% (inactive).

Regarding `CCN(CC)c1ccc(/C=N/Nc2nc(C)cc(C)n2)c(O)c1`, the inhibition reads like this: (at 35 µM) 16.6% (active); (confirmation repeats, at 20 µM) 67.4%.

For `Cc1ccc(C(=O)NC2CCN(C(=O)Nc3ccccc3Cl)CC2)cc1`, the inhibition (at 35 µM) is 8.2% (inactive).

As to `O=C(CC(=O)Nc1ccc(Cl)c(Cl)c1)N/N=C/c1ccc(O)cc1`, the inhibition is, setting by setting: (at 35 µM) 51.1% (active); (confirmation repeats, at 20 µM) 59.9%.

Take `Cc1cccnc1CC(C)NC(=O)c1cc(COc2cncc(Cl)c2)on1` (stereo unspecified): the inhibition (at 35 µM) is -0.2% (inactive).

As to `O=C(CNC(=O)c1ccc(Br)o1)NCC1CCCO1` (stereo unspecified), the inhibition (at 35 µM) is -3.6% (inactive).
